GDH-TPI inh: GDH-TPI coupled enzyme inhibition counter-screen | inhibition, % at 4.8 µM | GDH-TPI coupled enzyme counterscreen, NADH absorbance | 360,000 compounds, 1.2% hits | AID 588335; in the data active = inhibition above about 30%
Mtb bLac sens: beta-lactam sensitization of Mtb H37Rv; inhibition, % at 25 µM; 330,000 compounds, 0.27% hits; M. tuberculosis H37Rv growth with meropenem, percent inhibition; call rule not given here;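 also: growth measured after seven days incubation then overnight dye step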
Mtb FBA inh: Mtb fructose-bisphosphate aldolase inhibition. purified M. tuberculosis FBA, fluorescence read-out. inhibition, % at 1 µM. 360,000 compounds, 2.3% hits. AID 588726; in the data active = inhibition above about 27%
Rv3671c protease: inhibitors of M. tuberculosis serine protease Rv3671c; P9WHR9; inhibition, % at 5.96 µM; 320,000 compounds, 0.048% hits; AID 2606; in the data active = inhibition above about 38%;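 also: extracellular domain of Rv3671c used as enzyme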
RecA splice inh: Mtb RecA intein splicing inhibition | cell-free RecA intein splicing, fluorescence | inhibition, % (no concentration beside the values) | 290,000 compounds, 0.75% hits; in the data active = inhibition above about 30%; inconclusive = no clear call, values can overlap the other calls
UGM FP inh: Mtb UDP-galactopyranose mutase inhibition; P9WIQ1; 320,000 compounds, 0.06% hits; inhibition, % at 10 µM; AID 504406; purified UGM, fluorescence polarization probe displacement; in the data active = inhibition above about 10%, passing the limit was not always enough; inconclusive = no clear call, values can overlap the other calls
Each line names hits and unclear results; the compound was inactive in the other large screens; ! = not confirmed by another sample. The list is not random: actives were taken first. Their share in the collection is about 4%.

CC(C)CC1NC(=O)c2cc3ccccc3cc2-n2c1nc1ccc(Cl)cc1c2=O (stereo not drawn)	none (no result: Mtb bLac sens, Rv3671c protease, RecA splice inh, UGM FP inh)
COc1ccc(-c2cc3ccc(O)cc3oc2=O)cc1OC	Mtb FBA inh 119
Cc1c(CC(=O)N2CCN(C(=O)C3COc4ccccc4O3)CC2)c(=O)oc2c(C)c(O)ccc12 (stereo not drawn)	Mtb FBA inh active
COc1ccc(C(=O)OCCOc2cccc(Cl)c2)cc1S(=O)(=O)N1CCOCC1	none
O=C(COc1ccc([N+](=O)[O-])cc1)N/N=C/c1cc([N+](=O)[O-])ccc1N1CCOCC1	GDH-TPI inh 48 (no result: UGM FP inh)
c1ccc(CN2CN=C(Nc3nc4ccccc4s3)NC2)cc1	none
CCC(=O)N(C)CCc1cc2c(c(OC)c1/C=N/Nc1ccc(C(=O)O)cc1)OCO2	GDH-TPI inh 50.6
CN(C)C(=O)/C(=C/c1ccc(-c2cccc([N+](=O)[O-])c2)o1)NC(=O)c1ccccc1	GDH-TPI inh 53
COc1ccc(-c2cc(=Nc3ccc(C(=O)O)cc3)c3cc(C)ccc3o2)cc1	Mtb FBA inh active
Cn1c(C(=O)NN)cc2cc(OCc3ccccc3)ccc21	GDH-TPI inh 31.0
Oc1ccc(C=NN=Cc2ccco2)c(O)c1	GDH-TPI inh 41 (no result: Mtb bLac sens, Rv3671c protease, RecA splice inh, UGM FP inh)
O=C(/C=C/c1cccs1)Nc1ccc(S(=O)(=O)Nc2ncccn2)cc1	GDH-TPI inh 45
CN(CCC1CCOCC1)C(=O)C1CCC(=O)N(CCc2ccccc2)C1 (stereo not drawn)	none
O=C(/C=C/[C@H]1O[C@@H](n2cnc3c(NC(=O)c4ccccc4)ncnc32)[C@H](O)[C@@H]1O)NCC1CCCCC1	none (no result: GDH-TPI inh, Mtb bLac sens, Rv3671c protease, RecA splice inh, UGM FP inh)
Cc1nn(CC(=O)N(C)C2CCS(=O)(=O)C2)c(C)c1S(=O)(=O)N(C)C (stereo not drawn)	none (no result: RecA splice inh)
Cn1c(SCc2cccc([N+](=O)[O-])c2)nc2ccccc2c1=O	none (no result: RecA splice inh)
Cc1c(O)ccc2c(=O)c(Oc3ccccc3)coc12	none (no result: Rv3671c protease)
CC(C)(O[C@@H]1O[C@H](CO)[C@@H](O)[C@H](O)[C@H]1O)[C@H]1Cc2cc3ccc(=O)oc3cc2O1	GDH-TPI inh 33, Mtb FBA inh active
Cn1c(=O)c2cc(NC(=O)CCc3cccnc3)ccc2n1Cc1ccc(F)cc1	Mtb FBA inh 175 (no result: Mtb bLac sens, Rv3671c protease, RecA splice inh, UGM FP inh)
CC(C)CCNC(=O)[C@@H](Cc1ccccc1)NC(=O)CC[C@H]1O[C@@H](n2ccc(=O)[nH]c2=O)[C@H](O)[C@@H]1O	none (no result: GDH-TPI inh, Mtb bLac sens, Rv3671c protease, RecA splice inh, UGM FP inh)
COc1ccc(OC)c(-c2nnc3n2N=C(c2ccc(OC)c(OC4CCCC4)c2)CS3)c1	GDH-TPI inh 32 (no result: RecA splice inh)
O=C(NCc1cccnc1)Nc1ccccc1C(F)(F)F	none
CC(C)n1c(=O)c2ccccc2n1Cc1cn(Cc2cccnc2)nn1	Mtb FBA inh 154 (no result: GDH-TPI inh, Mtb bLac sens, Rv3671c protease, RecA splice inh, UGM FP inh)
Nc1nc2c(s1)COc1ccccc1-2	none
N=c1c(C(=O)NCCc2ccccc2)cc2c(=O)n3ccccc3nc2n1CCCN1CCOCC1	Mtb FBA inh 145 (no result: RecA splice inh)
C=CCOc1cccc(/C=C\c2nc(O)c([N+](=O)[O-])c(=O)[nH]2)c1	none
COc1cc(C(=O)N/N=C/c2sc(=O)n(-c3ccccc3)c2Cl)cc(OC)c1OC	GDH-TPI inh 46
O=S(=O)(Nc1cc(Sc2cccc3cccnc23)c(O)c2ccccc12)c1ccccc1	none (no result: GDH-TPI inh, Mtb bLac sens, Mtb FBA inh, Rv3671c protease, UGM FP inh)
CCS(=O)(=O)Nc1cccc(C2=NN(C(C)=O)C(c3cccs3)C2)c1 (stereo not drawn)	none
COC(=O)c1cc2c(s1)=NC=NP=2(N1CCOCC1)N1CCOCC1	GDH-TPI inh 30.8!
Cc1nn(CCC(N)=O)c2nc(-c3cccs3)cc(C(F)(F)F)c12	GDH-TPI inh 31, Mtb FBA inh 153
CC(=O)N/N=C/c1c(C)[nH]n(-c2ccccc2)c1=O	none (no result: RecA splice inh)
O=C(COC(=O)c1cc(S(=O)(=O)N2CCOCC2)ccc1Cl)NCc1ccccc1	none (no result: RecA splice inh)
CCCCCn1c(=O)c(C(=O)Nc2ccccc2S(N)(=O)=O)c(O)c2ccccc21	UGM FP inh 65
O=C(Nc1cccc(C(=O)O)c1)/C(=C/c1ccc2c(c1)OCO2)NC(=O)c1cccc(Br)c1	none
C=CCNC(=O)c1cc(-c2cccnc2)nc2ccccc12	none
COc1ccc(-c2cc(=NCC(=O)O)c3ccccc3o2)cc1	Mtb FBA inh active
CNC(=S)N(C)CCc1cc2c(c(OC)c1C=C1C(=O)NC(=O)NC1=O)OCO2	GDH-TPI inh 37.9
COC(=O)C1=NN(C(=O)c2cccc(Br)c2)C(O)(c2ccc(Cl)cc2)C1 (stereo not drawn)	RecA splice inh 37
Cc1c(CC(=O)N2CCN(C(=O)C3COc4ccccc4O3)CC2)c(=O)oc2cc(O)ccc12 (stereo not drawn)	Mtb FBA inh active
CC[C@]1(C(=O)OC)[C@H]2C(=O)N(Cc3ccccc3)C(=O)[C@H]2[C@H]2CN(C)C(=NCc3ccccc3)N21	none (no result: Mtb bLac sens, Rv3671c protease, RecA splice inh, UGM FP inh)
COc1cc(/C=N/NC(=O)c2ccc(Cl)c(S(N)(=O)=O)c2)ccc1OCC(N)=O	GDH-TPI inh 43.0
Cc1cccc(NC(=O)c2cnc3sccn3c2=O)n1	GDH-TPI inh 32.7

Screening data from PubChem.
